Data as given in PubChem BioAssay (NCI).
This is part of a sample that, as a whole, favours compounds with a hit. Of some 79,000 tested, about 15% had one in any assay. Cut-off read from the data, not from the text of the source: active = growth inhibition above about 70%; inactive = the rest. Where a SMILES comes first, the peptide text is derived from it. [ ]: non-standard residue; d: D form. The star is where a group is joined. Nle = CCCC[CH](N)C(=O)O; Cbz = O=C(OCc1ccccc1)*

Assays:
[1] = NCI Yeast Anticancer Drug Screen. Data for the rad50 strain (AID 155);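 note: 0% = growth of vehicle-only cultures of the same strain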; details: S. cerevisiae rad50 strain growth inhibition; at 50.0 µM; hits give high values
In short: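 Vehicle-treated cultures provide the reference for the growth inhibition reported for compound-exposed, repair-deficient yeast.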

[2] = NCI Yeast Anticancer Drug Screen. Data for the mec2-1 strain (AID 157); details: S. cerevisiae mec2-1 strain, at 50.0 µM, hits give high values
In short: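 Readout is yeast growth inhibition, normalised to vehicle-treated controls, in the mec2-1 strain exposed to compound.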

[3] = NCI Yeast Anticancer Drug Screen. Data for the sgs1 mgt1 strain (AID 161);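 note: 0% = growth of cultures given vehicle only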; details: S. cerevisiae sgs1 mgt1 strain, at 50.0 µM, hits give high values
In short: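 Yeast cells carrying a defined DNA-repair defect were exposed to test compounds. Growth inhibition was measured relative to vehicle-treated controls.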

[4] = NCI Yeast Anticancer Drug Screen. Data for the cln2 rad14 strain (AID 165);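 note: 0% = growth equal to vehicle treated cultures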; details: S. cerevisiae cln2 rad14 strain, at 50.0 µM, hits give high values
In short: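 Relative to vehicle controls, growth inhibition of compound-treated cln2 rad14 yeast was recorded.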

[5] = NCI Yeast Anticancer Drug Screen. Data for the bub3 strain (AID 167); details: S. cerevisiae bub3 mutant strain, at 50.0 µM, hits give high values
In short: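 Mutant yeast screening strain plus compound; vehicle-treated cultures serve as the 0% inhibition reference.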

[6] = NCI Yeast Anticancer Drug Screen. Data for the mlh1 rad18 strain (AID 175); details: S. cerevisiae mlh1 rad18 strain growth inhibition; at 50.0 µM; hits give high values
In short: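 Test agents were incubated with a yeast strain of defined genotype (DNA damage repair defect). Inhibition of growth was derived by comparison with vehicle-exposed cultures.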

Measured: growth inhibition

CCN(CC)CC(C)(C)C=O
inactive: [1] 26.9% | [2] -19.8% | [3] 20.8% | [4] 4.3% | [5] -7.55% | [6] 15.1%

C=CCNC(=O)CS(=O)(=O)c1ccc(C)cc1
inactive: [1] 0.1% | [2] -10.3% | [3] -0.35% | [4] 15.3% | [5] 3.05% | [6] 10.6%

Cc1cc2cccc(C)c2[nH]1
inactive: [1] -11.4% | [2] -4.75% | [3] 18.6% | [4] 0.5% | [5] 4.6% | [6] -9.2%

O=C(NC12OC3CC(CC(C3)O1)O2)NC12OC3CC(CC(C3)O1)O2
inactive: [1] 3.6% | [2] 0.35% | [3] 14.2% | [4] -3.85% | [5] -30.3% | [6] 2.2%

Fc1ccc(/C=C/c2ccc(/C=C/c3ccc(F)cc3)nn2)cc1
inactive: [1] 18.4% | [2] -4.2% | [3] 7.8% | [4] -13.1% | [5] 5.15% | [6] -1.5%

COc1ccc(/C=C2/C[N+](C)(C)C/C(=C/c3ccc(OC)cc3)C2=O)cc1
inactive: [1] 10.3% | [2] 11.8% | [3] -7.15% | [4] 6.15% | [5] 16.4% | [6] -2.25%

OC(Cc1ccccc1)c1ccccc1 (stereo unspecified)
inactive: [1] -21.9% | [2] -19.8% | [3] -24.8% | [4] 16.2% | [5] -5.15% | [6] 1.5%

CCCCCC1SCC(=O)N1c1nncs1 (stereo unspecified)
inactive: [1] -1.7% | [2] -21.1% | [3] 14.3% | [4] 5.85% | [5] 6.65% | [6] 12.5%

CC1=NN(C(=O)CC(=O)Nc2cccc(C)c2)C(=O)C1N=Nc1ccc(C(=O)O)cc1 (stereo unspecified)
inactive: [1] -33.9% | [2] 5.95% | [3] 12.6% | [4] -11.7% | [5] -2.7% | [6] 25.9%

OC1=CC(=S)NC2CCCCC12 (stereo unspecified)
inactive: [1] 32.2% | [2] 18.2% | [3] 45% | [4] 35.9% | [5] 29.4% | [6] 49.8%

COc1ccc(/C(Br)=C2\OC(=O)c3ccccc32)cc1
inactive: [1] -7.95% | [2] -19.9% | [3] -13.4% | [4] -35.1% | [5] 18.4% | [6] -6.9%

CN(C)C(=O)c1ccc(-c2ccccc2)cc1O
inactive: [1] -10.3% | [2] 20.2% | [3] 0.05% | [4] -18.1% | [5] -10.1% | [6] -4.65%

CCCCCCCCCCCCCCCCCCN(C)CC(COC)OP(=O)([O-])OCC[N+](C)(C)C (stereo unspecified)
inactive: [1] 22.6% | [2] 14.3% | [3] 15.1% | [4] -3.45% | [5] 0.25% | [6] 24.9%

O=[N+]([O-])c1ccc(N/N=C(/c2ccc3ccccc3c2)c2ccccc2F)c([N+](=O)[O-])c1
inactive: [1] -9% | [2] -4.6% | [3] -12.2% | [4] -12% | [5] -1.85% | [6] -13.6%

Cc1cn(-c2c(C)c(C)c(-n3c(C)ccc3C)c(C)c2C)cc1C
inactive: [1] -3.1% | [2] -5.55% | [3] -6.2% | [4] -15.8% | [5] 4.85% | [6] 0%

c1ccc(-c2cnn3c(-c4ccccc4)cnnc23)cc1
inactive: [1] -1.65% | [2] -8.1% | [3] -2.55% | [4] 2.8% | [5] 2.8% | [6] 4.65%

O=c1c2ccccc2sc2nc(CCl)nn12
inactive: [1] 6.2% | [2] 4.25% | [3] 8.2% | [4] 16.8% | [5] 2.05% | [6] 47.2%

CC(C)c1ccc([N+](=O)[O-])cc1
inactive: [1] 31.5% | [2] 11.1% | [3] 11.2% | [4] 26.6% | [5] 5.95% | [6] 16.9%

COc1ccc(/C(N)=N/OCc2ccc(C#N)cc2)cc1
inactive: [1] -13.5% | [2] -21.4% | [3] -3.2% | [4] 10.3% | [5] 20.7% | [6] -25.8%

Cc1nc(SCC(=O)Nc2ccc(Cl)cc2)c2sc(=S)n(-c3ccccc3)c2n1
inactive: [1] -14.2% | [2] 4.6% | [3] -1.25% | [4] 2.35% | [5] -4.4% | [6] 5.4%

Cc1cccc2nc(-c3ccccn3)n(CCc3ccccn3)c12
inactive: [1] -5.2% | [2] 5.35% | [3] 1.65% | [4] -18.5% | [5] -8.2% | [6] 17.2%

CCOC(=O)COc1cc2c(cc1C(CC)c1ccccc1)OCO2 (stereo unspecified)
inactive: [1] -7.85% | [2] -1.45% | [3] -3.25% | [4] 5.95% | [5] 9.45% | [6] 2.9%

O=C(c1ccccc1)C(c1ccccc1)S(=O)(=O)N1CCCC1 (stereo unspecified)
inactive: [1] -4.65% | [2] 5.65% | [3] 21.6% | [4] -1.4% | [5] 12.7% | [6] 26.9%

CC12CC3OC3CC1CCC1C2CCC2(C)C1CCC21OCCO1 (stereo unspecified)
inactive: [1] 16% | [2] -32.7% | [3] 3.6% | [4] 3.15% | [5] 23.1% | [6] 22.6%

O=C1c2ccccc2C(=O)N1OCCCCON1C(=O)c2ccccc2C1=O
inactive: [1] 10.8% | [2] -0.2% | [3] -19.9% | [4] 15.1% | [5] 1% | [6] -2.4%

CCc1nc(N)nc(N)c1-c1ccc(Cl)c(NC(C)=O)c1
inactive: [1] 8.9% | [2] -3.6% | [3] -7.6% | [4] 10.1% | [5] 6.6% | [6] 1.95%

CCCCC(NC(=O)C(Cc1ccccc1)NC(=O)OCc1ccccc1)C(=O)O (stereo not drawn) (Cbz-Phe-[Nle]-OH; configuration not given here)
inactive: [1] 5.9% | [2] -1.2% | [3] -4.3% | [4] -31.8% | [5] -3.2% | [6] 9.05%

CCCCOC1CCC(O)C2CCCCC12 (stereo unspecified)
inactive: [1] 5.15% | [2] -2.5% | [3] -1.9% | [4] -0.7% | [5] -0.95% | [6] 9.85%

COC(=O)C12C3C4C1C1C2C3C41C(=O)N(C(C)C)C(C)C (stereo unspecified)
inactive: [1] 7.75% | [2] -1.45% | [3] -3.4% | [4] -3.55% | [5] 3.5% | [6] -14%

O=C(O)c1c2c(cc3c(=O)c4ccccc4[nH]c13)CCCC2
inactive: [1] -5.65% | [2] -16.4% | [3] 18.7% | [4] 7.25% | [5] -15.7% | [6] 5.2%

CC/C(SC)=[N+](\C)[O-]
inactive: [1] 3.9% | [2] -6.9% | [3] -23.1% | [4] -5.6% | [5] -20.4% | [6] 4.25%

C/C(C[n+]1ccccc1)=N\N=C(N)N
inactive: [1] -18.8% | [2] -9.05% | [3] -43.8% | [4] -20.5% | [5] -5.35% | [6] -9.2%

COC1CC(NC(C)=O)C(O)C(C)O1 (stereo unspecified)
inactive: [1] -10.2% | [2] -12.4% | [3] -10.6% | [4] -40% | [5] 5.65% | [6] 1.5%

OCCN(CCO)C(Cc1ccccc1)Cc1ccccc1
inactive: [1] -7.9% | [2] -9.95% | [3] -1.7% | [4] -11.1% | [5] 26.4% | [6] -22.9%

CN(C)c1ccc(/C=C(\C#N)C(=O)c2ccccc2)cc1Br
inactive: [1] 0.55% | [2] -6.1% | [3] 1.85% | [4] 22.7% | [5] -15.2% | [6] 13.8%

O=C1C(Cl)N(c2ccc([N+](=O)[O-])cc2)C1c1c[nH]c2ccccc12 (stereo unspecified)
inactive: [1] -4.2% | [2] -38.6% | [3] -0.3% | [4] 8.75% | [5] 19.2% | [6] -31.4%
